Test results from PubChem BioAssay AID463173 (ICCB-Longwood Screening Facility, Harvard Medical School, 2010).
The whole screen tested about 52,000 compounds, of which about 4,300 (8.3%) were called active. Shown is part of a subset that was picked to be rich in actives. Values without a mark were called inactive. Rule as the data show it: active = survival mostly below about 52% (no sharp cut-off); inactive = mostly above about 56%.

system: DeltatarO mutant; assay: S. aureus survival, RN4220 and DeltatarO strains – OD600, teichoic acid synthesis inhibitors, primary screen (AID 463173); conditions: S. aureus RN4220 wild type/DeltatarO growth, OD600, 18 h, stronger effect = lower value, screened at 18.75 µg/mL (by protocol)

Compound	survival
O=C(N/N=C1/CSC(=O)N1Cc1cccs1)c1cccs1	75%
CCN(CC)C(=O)c1sc2c(c1C)c(=O)n(CCc1ccccc1)c(=O)n2Cc1ccc(F)cc1Cl	89%
COc1ccc(C2=C(C(C)=O)Sc3nnc(-c4ccccc4)n3N2C(C)=O)cc1	87%
CC(C)CC(=O)Nc1nnc(S(=O)(=O)N(CC(C)C)c2ccccc2)s1	111%
CCOc1ccc(CCNC(=O)Cn2ncn3c(cc4ccccc43)c2=O)cc1OCC	85%
COC(=O)c1ccc(C(=O)OC)c(NC(=O)c2c(-c3ccccc3)noc2C)c1	147%
CC(=O)Nc1ccccc1-c1nc2ccccc2n(CC(=O)Nc2cccc(C)c2C)c1=O	117%
COc1ccc(-c2nc3scc(CCNC(=O)Cc4ccc(F)cc4)n3n2)cc1	95%
CC(C)n1nnnc1SCC(=O)c1ccc2c(c1)OCCO2	87%
O=C1CN(C(=O)COc2ccc(Cl)cc2)C(c2ccccc2)c2cc(Br)ccc2N1 (configuration not stated)	60%
O=C(Cn1nc(-c2ccc(Cl)cc2)ccc1=O)NCc1ccccc1Cl	70%
Cc1ccccc1-c1nnc(SCC(=O)N2CCCc3ccccc32)o1	9% (active)
O=C(Nc1ccc2nn(-c3ccccc3)nc2c1)c1ccccc1	97%
O=C(Nc1cccs1)Nc1ccc(F)cc1F	83%
CCOc1ccccc1NC(=O)COc1cccc2c(=O)n(CCOC)ccc12	70%
Cc1nn(Cc2noc(C(=O)NCc3cccc(F)c3)n2)c(C)c1Br	71%
Cc1ccc(C)c(NC(=O)c2ccc(=O)n(Cc3ccc(F)cc3)c2)c1	94%
COc1cc2c(-c3ccccc3C)nc3c(c(C)nn3-c3ccccc3)c2cc1OC	35% (active)
Cc1cccc(-c2cc3nc(C)cc(NCCCn4ccnc4)n3n2)c1	88%
COc1ccc2c(c1)Cc1sc(NC(=O)c3cccc(C)c3)nc1-2	18% (active)
O=C(Nc1nnc(S(=O)(=O)N2CCc3ccccc32)s1)c1cccc(Cl)c1	1% (active)

Compound	survival
COc1ccc(S(=O)(=O)c2cn(CC(=O)Nc3cc(C)ccc3C)c3ccccc3c2=O)cc1	86%
COc1ccccc1N(CC(=O)NCCSc1ccccc1)S(=O)(=O)c1ccc(C)cc1	62%
Cc1ccc(S(=O)(=O)Cn2nnnc2CN(Cc2ccco2)Cc2cccs2)cc1	61%
COc1ccc(Nc2c3c(nc4ccc(NC(=O)c5cc(Cl)ccc5OC)cc24)CCCC3)cc1OC	70%
COC(=O)c1ccc(NC(=O)CSc2nc3ccc(OC)cc3[nH]2)cc1	184%
CCc1ccc(-n2nc(C)c3c(C(=O)Nc4cc(C)ccc4C)cc(C)nc32)cc1	60%
Cc1ccc(Sc2c(C)nn(-c3ccccc3)c2OC(=O)C(C)(C)C)cc1	-10% (active)
CCOc1ccc2nc(NCCNC(=O)C3CCCCC3)c(C#N)cc2c1	106%
CC(C)OC(=O)c1c(NC(=O)C2c3ccccc3Oc3ccccc32)sc2c1CCCC2	93%
COc1ccc(CNC(=O)Cn2nc3c(cc2=O)CCCC3)cc1	46% (active)
COc1ccc(CCNC(=O)c2ccc(-n3c(C)cc4c3CCCC4)cc2)cc1OC	74%
Cc1cccc(-c2nc3c4ccccc4nc(N4CCN(c5cccc(Cl)c5)CC4)n3n2)c1	71%
CN1CCN(CCC(=O)Nc2ccc(Cl)cc2)CC1	61%
CCc1ccc(-c2nc(CSCC(=O)NCc3ccc(C)cc3)c(C)o2)cc1	-3% (active)
COc1ccc2cc(CN(Cc3nnnn3Cc3ccccc3)C3CCCC3)c(=O)[nH]c2c1	96%
Cn1c(-c2ccccc2)cnc1NC(=O)c1ccc(F)cc1	81%
Cc1ccc(C)c(N2CCN(C(=O)c3ccc4[nH]c(C)c(C)c4c3)CC2)c1	80%
OC(CC#CCN1CCOCC1)(c1ccccc1)c1ccccc1	83%
CCOc1ccccc1NC(=O)C1CCCN(c2ncnc3onc(-c4ccc(F)cc4)c23)C1 (configuration not stated)	85%
COc1ccccc1-c1cc(C(F)(F)F)nc(S(=O)(=O)CCCC(=O)Nc2ccc(F)c(Cl)c2)n1	87%
Cc1ccc(C)c(NC(=O)n2ncc3cc(Cl)ccc32)c1	82%

Compound	survival
CCOc1ccc(C(=O)NCCc2sc(-c3ccc(OC)c(OC)c3)nc2C)cc1	109%
CCOc1ccc(C(=O)N2CCC(c3nc(-c4ccc(S(=O)(=O)N5CCCC5)cc4)no3)CC2)cc1	92%
O=C(NC1CCCC1)C(c1ccncc1)N(CCCN1CCOCC1)C(=O)c1ccc(-c2ccccc2)[nH]1 (configuration not stated)	76%
COc1cc(Cl)c(C)cc1Nc1nc2ccccc2nc1NS(=O)(=O)c1ccccc1	116%
CC1CCCCN1C(=O)Cn1nnc2c(cnn2-c2ccccc2)c1=O (configuration not stated)	79%
Cc1cccc(C(=O)OCc2cc(=O)n3nc(C4CCCCC4)sc3n2)c1	78%
O=C(CN1CCSc2ccccc21)N1CCCCC1	78%
O=C(NC1CC(=O)N(c2cccc(F)c2)C1)c1ccc(S(=O)(=O)N2CCCC2)cc1 (configuration not stated)	68%
COC(=O)CN1C(=O)CSc2ccc(S(=O)(=O)Nc3ccc(F)c(Cl)c3)cc21	83%
CCCOC(=O)CSc1ncnc2sc3c(c12)CCC(C)C3 (configuration not stated)	7% (active)
COc1ccc(Cl)cc1NC(=O)CCn1c(=O)c2cccn2c2ccccc21	42% (active)
Cc1ccc(NC(=O)Cc2coc3ccc(C(C)C)cc23)cc1Cl	37% (active)
Cc1cccc(OCC(=O)N(Cc2ccc(C(C)C)cc2)Cc2ccco2)c1C	49%
COC(=O)CN1C(=O)CSc2ccc(S(=O)(=O)Nc3c(C)cc(C)cc3C)cc21	101%
COc1ccc(C(=O)Nc2ccc(-c3nnc4n3CCCCC4)cc2)cc1	0% (active)
O=C(NC1CCCC1)c1ccc2c(c1)N(Cc1ccc(F)cc1)C(=O)c1ccccc1S2	81%
COc1ccccc1NC(=O)CSc1nnc(NC(=O)Nc2ccc(C)cc2)s1	58%
COCCN=Cc1c(NCCOC)nc2ccccn2c1=O	103%
CC(C)Oc1ccc(CNC(=O)CCCn2c(=O)c3cccn3c3cccnc32)cc1	111%
CCOc1ccc(-c2cc(C(=O)NCCc3ccc(Cl)cc3)c3ccccc3n2)cc1	81%
